Measurements reported in PubChem BioAssay AID1445 (SRMLSC, 2008).
Hit rate of the full screen: of about 220,000 compounds, about 910 (0.41%) were called active.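 Rule for the calls: active = primary inhibition above the hit cutoff, then over 50% inhibition at one or more dose response concentrations (cut at about 23% in these data, passing the limit was not always enough); inconclusive = conflicting primary data, or primary hits not chosen for dose response; inactive = low primary inhibition, or under 50% at every dose.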 Only a selection was taken, and actives are over-represented in it overall. Potency and affinity values are given separately.

The compounds below were run against Aminopeptidase N (Plasmodium falciparum (isolate 3D7)) (UniProt O96935) (assay: malaria alanyl aminopeptidase activity blockers – biochemical, fluorogenic H-Leu-NHMec substrate, 1536-well (AID 1445;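 note: plate controls were DMSO full reaction for no effect and no enzyme background for full effect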)). Conditions: recombinant M1AAP, H-Leu-NHMec fluorogenic kinetic assay; at 30 µM, active compounds read high unless noted.
Sequence of Aminopeptidase N (Plasmodium falciparum (isolate 3D7)) (O96935 whole entry, looked up): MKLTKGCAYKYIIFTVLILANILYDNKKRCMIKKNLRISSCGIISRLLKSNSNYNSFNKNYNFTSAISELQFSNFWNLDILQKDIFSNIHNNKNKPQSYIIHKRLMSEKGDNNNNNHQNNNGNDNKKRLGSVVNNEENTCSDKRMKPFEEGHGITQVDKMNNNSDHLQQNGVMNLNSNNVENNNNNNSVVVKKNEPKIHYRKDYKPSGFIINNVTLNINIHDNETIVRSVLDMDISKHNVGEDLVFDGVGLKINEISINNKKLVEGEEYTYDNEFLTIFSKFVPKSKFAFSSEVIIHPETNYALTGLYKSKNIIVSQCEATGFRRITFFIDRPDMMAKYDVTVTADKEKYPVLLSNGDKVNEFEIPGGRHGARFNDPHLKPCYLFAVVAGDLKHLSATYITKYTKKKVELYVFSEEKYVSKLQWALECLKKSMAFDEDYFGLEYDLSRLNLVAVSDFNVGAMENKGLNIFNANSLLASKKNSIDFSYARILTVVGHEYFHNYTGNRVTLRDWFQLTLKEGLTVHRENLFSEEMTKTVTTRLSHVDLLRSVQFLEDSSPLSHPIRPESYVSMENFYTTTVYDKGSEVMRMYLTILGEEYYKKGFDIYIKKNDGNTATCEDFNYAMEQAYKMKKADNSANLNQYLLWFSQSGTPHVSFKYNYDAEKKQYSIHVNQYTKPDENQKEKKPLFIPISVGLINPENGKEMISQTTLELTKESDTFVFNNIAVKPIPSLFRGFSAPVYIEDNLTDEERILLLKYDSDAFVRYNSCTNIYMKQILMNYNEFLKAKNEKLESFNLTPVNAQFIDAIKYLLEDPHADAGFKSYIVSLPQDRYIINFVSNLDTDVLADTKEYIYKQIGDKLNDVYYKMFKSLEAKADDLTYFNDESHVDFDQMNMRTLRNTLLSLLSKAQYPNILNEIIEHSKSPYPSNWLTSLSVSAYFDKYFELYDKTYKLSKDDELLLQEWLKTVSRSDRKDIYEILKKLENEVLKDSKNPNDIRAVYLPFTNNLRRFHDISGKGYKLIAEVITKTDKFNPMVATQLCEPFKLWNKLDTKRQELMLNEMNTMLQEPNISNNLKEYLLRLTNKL

inhibition, inactive:
Cc1cc(C)c2c3c(sc2n1)C1(CCSCC1)C(C#N)=C(N)O3 9.27%
c1ccc(-c2nc3nc4ccccc4nc3n2CC2CCCO2)cc1 (stereo unspecified) 15.8%
O=[N+]([O-])c1ccc(O)c(NC(=S)Nc2ccccc2)c1 -0.91%
CCN1C(=O)S/C(=C/c2c(OCc3ccc(C(=O)O)cc3)ccc3ccccc23)C1=O 9.62%
O=C(NCc1ccco1)C1CCCN(S(=O)(=O)c2cccc3cccnc23)C1 (stereo unspecified) 9.65%
CCN(CC)CC(C)(C)NS(=O)(=O)c1ccc(Cl)cc1 -1.17%
CCOC(=O)CC(NC(=O)c1ccc(C)cc1)c1ccc(OC)cc1 (stereo unspecified) 5.77%
CCOc1ccc(C(=O)NC2CCN(C(=S)NCc3ccco3)CC2)cc1 11.3%
Cc1ccc(C(=O)N/N=C\c2ccc(-c3ccc(Cl)cc3)o2)cn1 8.72%
Cc1ccc(NC(=O)Nc2ccc(F)cc2F)c(OC(F)F)c1 -3.74%
CC(C)(C)c1cc(C(=O)N/N=C/c2ccccc2O)n(-c2ccccc2)n1 11.1%
CC(C)(C)c1ccc(C(=O)/C=C2\NC(=O)CS2)cc1 7.72%
O=C1Nc2ccccc2C1=Nc1ccc(S(=O)(=O)Nc2nccs2)cc1 9.76%
CC(C)N(C)C1CCN(C(=O)Nc2ccc(Cl)c(Cl)c2)CC1 6.97%
CSc1nc(C)cc(C)c1C(N)=O 6.25%
COc1cc(Cl)c(C)cc1NC(=O)c1ccc2c(SCC(=O)O)c3c(nc2c1)CCCC3 39.2%
O=C(CS)Nc1ccc2ccccc2c1 6.21%
COC(=O)n1c(=O)oc2ccccc21 6.55%
Cc1ccc2nc(NC(=O)CSc3nncc(=O)n3N)sc2c1 -3.78%
O=c1[nH]c2ccc(NC(=S)NCc3ccccc3)cc2[nH]1 -4.38%
O=C(N/N=C/c1ccc(-c2cccc([N+](=O)[O-])c2)o1)c1ccccc1O -18.1%
CC(c1ccccc1)C1CC(=O)N(C2CCCCC2)C1=O (stereo unspecified) -0.34%
CC(C)(C)NC(=O)Cn1c(-c2nonc2N)nc2ccccc21 8.2%
Cc1ccc(S(=O)(=O)NCC(=O)N(CC(=O)NCC2CCCO2)C2CCCC2)cc1 (stereo unspecified) 4.45%
COc1cc(/C=C2\SC(=S)N(N3CCOCC3)C2=O)ccc1O -11.3%
COc1ccc(N2CCN(C(=O)CN3CCN(C(c4ccccc4)c4ccccc4)CC3)CC2)cc1 3.02%
CCS(=O)(=O)C(C)(CCl)C(=O)Nc1ccc(C(=O)OC)cc1 (stereo unspecified) 3.92%
Cc1nc2c(C)cccn2c1/C(O)=C1\C(=O)C(=O)N(CCN(C)C)C1c1ccccc1 (stereo unspecified) -2.63%
COc1ccc(C(=O)/C(C#N)=N/Nc2cccc([N+](=O)[O-])c2)cc1 12.4%
CSc1ccc(Cl)c(C(=O)NC2CCCC2)c1 1.66%
COc1cc(/C=C2\SC(=O)N(c3ccc(Cl)cc3)C2=O)cc([N+](=O)[O-])c1O 8.85%
COCC(=O)NC1CCCCCC1 2.18%
CC(=O)COC(=O)C1CC(=O)N(c2ccc(C)c(C)c2)C1 (stereo unspecified) 3.99%
Cc1nc2ccccc2c2oc(C(=O)N3CCN(C4CCCCC4)CC3)cc12 0.64%
NC1=C(c2ccc(F)cc2)C(=O)CS1 -0.25%
COc1ccc(-c2cn(-c3cccc(C)c3)c(=O)[nH]2)cc1OC 0.73%
Cn1nc(C(F)(F)F)c2cc(C(=O)Nc3ccc(F)c(Cl)c3)sc21 8.67%
O=S(=O)(Nc1ncnc2sc3c(c12)CCC3)c1ccc(Cl)s1 20%
O=C(O)C(CO)N=Cc1c(O)c2ccccc2oc1=O (stereo unspecified) 20.4%
O=C(NCc1ccccc1)C12CC3CC(CC(C3)C1)C2 -3.07%
Cc1ccc([N+](=O)[O-])cc1NC(=O)Nc1ccc(S(N)(=O)=O)cc1 -7.81%
O=C(O)c1ccc(CNC(=O)c2ccccc2NC(=O)c2ccc([N+](=O)[O-])cc2)cc1 1.28%
CC1=CN2C(=N)/C(=C/c3ccco3)C(=O)N=C2S1 11%
Cc1ccn2c(NCc3ccc4c(c3)OCO4)c(-c3ccc(O)cc3)nc2c1 3.37%
CCCS(=O)(=O)N1CCN(C(=O)c2ccco2)CC1 12.4%
CC(Sc1nnc2ccccn12)C(=O)N1CCc2ccccc2C1 (stereo unspecified) 2.85%
O=c1oc2ccccc2nc1/C=C(O)/C=C\c1ccccc1 5.28%
N#C/C(=C\c1cn[nH]c1-c1ccccc1)C(=O)NC1CCCCCC1 9.74%
CCN(C1=NS(=O)(=O)c2ccccc21)N(CC)S(=O)(=O)c1ccc(C)cc1 -4.7%
Cn1c(=O)c2nc(Cl)c(-c3ccccc3)nc2n(C)c1=O 4.55%
CCN1CCN(CCCNC(=O)c2cn(CCOC)c(=O)c3c2c2ccccc2n3C)CC1 17.7%
O=C(N/N=C\c1ccc(-c2ccccc2[N+](=O)[O-])o1)C1COc2ccccc2O1 (stereo unspecified) 5.3%
Clc1ccc(/C=N/Nc2nnc(Cl)c3ccccc23)cc1 14.4%
Cc1ccccc1NC(=O)CSc1nnc(-c2ccoc2C)n1CCc1ccccc1 8.39%
CCCN(CCC)C1CC(=O)N(Cc2ccccc2)C1=O (stereo unspecified) 4.78%
O=C(CCCC(=O)N(CC(=O)NC1CCCCC1)Cc1ccc2c(c1)OCO2)Nc1ccccn1 1.7%
Cc1nn2c(-c3ccccn3)ccnc2c1Br 7.82%
CCOC(=O)N1CCN(S(=O)(=O)c2ccc(C(=O)Nc3sc4c(c3C#N)CCC4)cc2)CC1 4.62%
O=C(NCCc1c[nH]c2ccccc12)C(=O)NCC1OCCCN1S(=O)(=O)c1ccc(F)cc1 (stereo unspecified) 4.14%
COc1cc(OC)c2c(-c3ccccc3)cc(=O)oc2c1C(CC(=O)N1CCN(c2ccccc2)CC1)c1ccc2c(c1)OCO2 (stereo unspecified) 5.15%
C=CCn1c(=O)c2ccccc2n2c(SCC(=O)Nc3sc(C)c(CC)c3C(=O)OCC)nnc12 1.54%
CS(=O)(=O)N(CC(=O)Nc1ccccc1C(=O)N1CCCC1)c1ccc2c(c1)OCO2 4.85%
CS(=O)(=O)N(CC(=O)Nc1ccccc1C(=O)N1CCOCC1)c1ccccc1 -1.24%
Cc1cc(C(=O)CSc2nnc(C3COc4ccccc4O3)n2C)c(C)n1-c1ccc(F)cc1 (stereo unspecified) 7.16%
CCCOc1cccc(NC(=O)OC2CCN(C)CC2)c1 -1.59%
Cc1ccc(C(=O)Nc2ncc(Cc3ccc(F)cc3)s2)o1 3.37%
O=[N+]([O-])c1ccc(N/N=C\c2cccnc2)nc1 6.43%
COc1ccc(C(=O)Nc2nc3nccc(-c4ccccc4)n3n2)cc1 0.22%
CCOC(=O)c1c(NC(=O)CSc2ncnc3ccccc23)sc(C)c1C 1.43%
COC(=O)c1c(NC(=O)CSc2ccccc2N)sc(C)c1C 2.47%
O=c1[nH]c(/C(=N\O)c2ccccc2)no1 10.2%
Cc1nnc(SCc2ccc(Cl)cc2Cl)[nH]c1=O 4.54%
S=c1[nH]nc(-c2ccc(Br)cc2)n1Cc1ccco1 3.64%
Cn1cccc1Cc1nnc(SCC(=O)NC2CCCCC2)n1-c1ccc(F)cc1 6.82%
COc1ccc2ccccc2c1C1CC(=O)N2CN(C)CSC2=C1C#N (stereo unspecified) 16%
CCOc1ccccc1N1CSC2=C(C#N)C(c3c(OC)ccc4ccccc34)CC(=O)N2C1 (stereo unspecified) 18.2%
CCOc1ccccc1NC(=O)c1ccc(S(=O)(=O)N(C)C)cc1 -1.64%
COCc1nnc(NS(=O)(=O)c2ccc([N+](=O)[O-])cc2)s1 2.64%
C1CCN(c2nc3nonc3nc2NCC2CCOCC2)CC1 7.54%
Cc1ccc(CN2C3CCCC2CC(NC(=O)c2ccc(C)cc2)C3)cc1 (stereo unspecified) -1.65%
O=C(Cn1cncn1)N/N=C/c1ccncc1 -2.16%
Cc1cc2cc(CN(Cc3ccco3)S(=O)(=O)c3c(C)ccc4nsnc34)c(=O)[nH]c2cc1C 12.1%
CCCCCCC(=O)N(O)C1CC(=O)N(c2ccc(C)cc2)C1=O (stereo unspecified) 35.5%
O=C(CCc1nc(-c2ccccc2F)no1)NCc1ccco1 8.13%
CC(=O)Nc1ccc(NC(=O)c2ccccc2S(=O)(=O)c2ccccc2[N+](=O)[O-])cc1 6.51%
CC(=O)Nc1ccc(Nc2cc(-c3ccccc3)nc3ncnn23)cc1 1.24%
O=C1CC(c2ccco2)CC(O)=C1C=Nc1cc(Cl)ccc1Cl (stereo unspecified) 4.23%

inhibition, active:
COc1ccc(NC(=O)CSc2nnc(-c3ccccc3C)n2C)cc1 27.4%
CC(C)CC(c1nnnn1CC1CCCO1)N1CCN(c2cccc(Cl)c2)CC1 (stereo unspecified) 31.4%
CS(=O)(=O)N(CC(=O)Nc1ccccc1C(=O)N1CCOCC1)c1ccc2c(c1)OCO2 24.9%
COc1ccc2ccccc2c1C1CC(=O)N2CN(C3CCCCC3)CSC2=C1C#N (stereo unspecified) 28%
